# A selection: hits, their analogues and other compounds. The true share with any hit is near 4.5%.
# TIM10 inh: growth inhibitors of TIM10 yeast strain; inhibition, % at 10 µM; 330,000 compounds, 1.4% hits; S. cerevisiae TIM10 strain growth, BacTiter-Glo luminescence, 24 h;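 active = inhibition of 40% or more at the single tested concentration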;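 also: wild-type TIM10 isogenic control strain grown at permissive 25 °C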
# tim10-1 inh: inhibits growth of tim10-1 mutant yeast | S. cerevisiae tim10-1 ts strain growth, BacTiter-Glo, 24 h | 330,000 compounds, 2.2% hits | AID 463190 | inhibition, % at 20 µM;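 active = inhibition of at least 40%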;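 also: mutant grown at 25 °C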
# NLRP3 yeast inh: NALP3 inhibition in yeast; Yeast reconstituted NLRP3/ASC/caspase-1, beta-gal luminescence, 24 h; inhibition, % at 10 µM; 330,000 compounds, 0.39% hits; AID 2825;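 active = inhibition of 50% or more; inactive = inhibition below 50%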
# SKKanGAS inh: blocks kanamycin growth of S. pyogenes SKKanGAS strain; 300,000 compounds, 1.3% hits; AID 1662; BacTiter-Glo, 6 h; inhibition, % at 7.5 µM;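 active = mean replicate score, as percent of positive control median, at least 50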;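 also: strain carries kanamycin resistance gene driven by streptokinase promoter and grows in 40 µg/ml kanamycin; loss of luminescence reflects streptokinase promoter inhibition or plain growth inhibition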
# PfHsp90 yeast 2: growth inhibition of yeast expressing Plasmodium Hsp90; inhibition, % at 9.4 µM; S. cerevisiae expressing PfHsp90, BacTiter-Glo ATP, 48 h; yeast lacking PDR1 and PDR3 efflux regulators; 310,000 compounds, 0.32% hits;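 active = every replicate shows inhibition above about 80%, whatever the replicate mean, limit read from the data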
# tim23-1 inh: inhibits growth of tim23-1 mutant yeast. S. cerevisiae tim23-1 growth, BacTiter-Glo luminescence, 24 h. inhibition, % at 20 µM. 330,000 compounds, 1.3% hits. AID 463212;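 active = growth inhibition of the mutant yeast at or above 50%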;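 also: temperature-sensitive mutant grown at 25 °C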
# tim10-1 conf: tim10-1 yeast growth inhibition, confirmed | shares compounds with tim10-1 inh | S. cerevisiae tim10-1 ts strain growth, BacTiter-Glo, 24 h | inhibition, % at 20 µM | 7,400 compounds, 56% hits | AID 463213;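 active = inhibition of yeast growth at or above a set limit in either of two repeat tests at 20 µM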;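 also: tim10-1 mutant grown at permissive 25 °C to find synthetic lethal compounds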
# TIM10 conf: TIM10 yeast growth inhibition, confirmed; shares compounds with TIM10 inh; S. cerevisiae tim10 strain growth, BacTiter-Glo luminescence, 24 h; inhibition, % at 10 µM; 4,600 compounds, 63% hits;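 active = inhibition of yeast growth at or above a set limit in either of two replicates at 10 µM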; also: this counterscreen used the strain with wild-type TIM10
# Hits are given with their value; – = inactive; ? = inconclusive; · = no result given.
SMILES,TIM10 inh,tim10-1 inh,NLRP3 yeast inh,SKKanGAS inh,PfHsp90 yeast 2,tim23-1 inh,tim10-1 conf,TIM10 conf
CN1CCN(C(c2cccc(Cl)c2)c2ccccc2Cl)CC1 (centres undefined),–,–,–,–,–,–,·,·
CC1CCN(c2nc3nonc3nc2Nc2ccc(F)cc2)CC1,44.7,41.3,–,–,–,–,43.8,–
O=C(Nc1cccc([N+](=O)[O-])c1)c1ccccc1,–,–,–,–,–,–,·,·
COCCNC(=O)Cn1cc(/C=C(\C#N)C(=O)NC2CCCC2)c2ccccc21,–,–,–,–,–,–,·,·
COC(=O)C1C2CCCCC1C(=O)O2 (centres undefined),·,·,·,·,–,·,·,·
Cc1nn(C(C)(C)C)c(OC(=O)c2ccco2)c1Sc1ccccc1,46.9,49.3,–,–,–,–,38.6,46.1
O=C(NC12CC3CC(CC(C3)C1)C2)c1ccc(-c2cccc(Cl)c2)o1,47,47,–,–,–,–,36,–
Cc1cc(C)cc(NC(=O)c2ccc([N+](=O)[O-])o2)c1,83,49,–,–,–,–,34,82
O=C1OCC(CO)(CO)N=C1NNc1ccc(Cl)c(Cl)c1,42.4,48.7,–,–,100.7,–,–,41.0
O=C(Nc1cccc(Cl)c1N1CCCC1)c1ccc([N+](=O)[O-])o1,40,47,–,·,–,–,41,–
S=C(Nc1ccccn1)NC1CCCCC1,–,–,–,–,–,–,–,·
CC1=C(C(=O)OC2CCCC2)C(c2coc3ccccc3c2=O)C2=C(CC(C)(C)CC2=O)N1 (centres undefined),–,–,–,–,–,–,·,·
CCC(=O)c1cn([C@H](CCC(OC)OC)CC(=O)OC(C)(C)C)cc1CC,–,–,–,–,–,–,·,·
COc1ccc(S(=O)(=O)N2CCN(C)CC2)cc1NC(=O)c1ccccc1C,–,–,–,–,–,–,·,·
COc1cccc(/C=N/Nc2ncnc3scc(-c4ccccc4)c23)c1OC,40,46,–,–,–,–,43,31
COc1ccccc1CNC(=O)CCCn1nc(C)c2c(C)n(-c3ccccc3)nc2c1=O,–,–,–,–,–,–,·,·
O=C(CSC1=NS(=O)(=O)c2cc(Cl)ccc2N1)Nc1ccccc1C(F)(F)F,–,–,–,–,–,–,·,·
O=C(COC(=O)c1c(F)cccc1F)Nc1ccc(N2CCCCC2)cc1,–,–,–,·,–,–,·,·
O=c1c2cccc3c2c(nn1CN1CCOCC1)-c1ccccc1-3,41.1,52.9,–,–,–,–,–,51.5
O=C(Nc1cccc(C(F)(F)F)c1)c1ccc(Cn2cc(Br)cn2)o1,41.9,42.7,–,–,–,–,34.6,43.4
Clc1cccc(CN2CCc3c([nH]c4ccccc34)C2)c1Cl,60,72,–,–,–,–,66,66
Cc1ccc(C(CC(=O)N2CCCC2)c2ccccc2)c(O)c1C (centres undefined),71.8,41.3,–,–,–,–,–,32.9
Cc1ccc(C(=O)Nc2ccc3c(c2)OCO3)cc1Cl,–,–,–,–,·,–,·,·
Cc1ccccc1CS(=O)(=O)c1nnc([C@H](CC(C)C)NC(=O)OC(C)(C)C)o1,57.2,65.4,–,–,?,–,48.0,49.2
CCC(=O)Nc1cccc(C(=O)/C=C/c2ccc(F)cc2)c1,47,48,–,–,–,–,43,–
SMILES,TIM10 inh,tim10-1 inh,NLRP3 yeast inh,SKKanGAS inh,PfHsp90 yeast 2,tim23-1 inh,tim10-1 conf,TIM10 conf
Cc1cc(C(=O)Nc2ccc(S(=O)(=O)N3CCCC3)cc2)cs1,56,44,–,·,–,–,40,36
COc1cc(NC(=O)c2ccc([N+](=O)[O-])o2)ccc1NC(=O)c1ccco1,47,46,–,–,–,–,45,60
Cc1onc(-c2ccccc2)c1C(=O)N1CCC(CO)(Cc2ccccc2)CC1,–,–,–,–,–,–,·,·
C=CCN(c1ccccc1OC)S(=O)(=O)c1cccc(C(=O)OCC(=O)c2c(N)n(C)c(=O)n(C)c2=O)c1,·,·,·,·,–,·,·,·
CC(C)c1ccc(NC(=S)NCc2cccs2)cc1,44.5,55.8,–,–,–,–,36.2,41.5
COc1ccc(-c2cc(-c3ccccc3)nc(SCC(=O)Nc3nccs3)c2C#N)cc1,–,–,–,–,–,–,·,·
COc1ccc(NC(=S)NC(=O)/C=C/c2cccs2)cc1,–,–,–,–,–,–,·,·
CC(C)[C@H](NC(=O)C1CCN(S(=O)(=O)c2ccccc2)CC1)C(=O)NCc1ccccc1,–,–,–,–,–,–,·,·
CC(C)[C@H](NC(=O)OC(C)(C)C)c1nnc(S(=O)(=O)Cc2c(F)cccc2Cl)o1,71.0,61.4,–,–,–,–,63.8,63.8
O=C1C=CC(=O)N1CCNc1ncc(C(F)(F)F)cc1Cl,88.2,92.0,–,76.6,101.2,–,94.3,97.8
CCOC(=O)c1cc(-c2ccc(OC)cc2)n[nH]1,–,–,–,–,–,–,·,·
COc1ccc2[nH]c(=O)c(CN(CC3CCCO3)C(=S)Nc3ccccc3)cc2c1 (centres undefined),–,–,–,–,–,–,·,·
CC(C)c1ccc(NC2CCCN(C(=O)c3ccc(N4CCOCC4)cc3)C2)cc1 (centres undefined),–,–,–,–,–,–,·,·
O=C(CN1C(=O)COc2ccc(Cl)cc21)N1CCCCC1,–,–,–,–,–,–,·,·
COc1ccc(/C(N)=N/OC(=O)c2ccc3c(c2)OCO3)cc1,65.8,63.7,–,–,–,–,49.8,–
c1ccc(-c2c(-c3ccccc3)n(Cc3ccco3)c3ncnc(NCCCn4ccnc4)c23)cc1,45,40,–,–,104,–,38,–
O=c1c2ccccc2c(-c2ccccc2)nn1-c1cc(Cl)cc(Cl)c1,–,–,–,–,·,–,·,·
Cc1onc(-c2ccccc2)c1C(=O)NCC(O)c1ccccc1 (centres undefined),–,–,–,–,–,–,·,·
Cc1cccc(C)c1OCC(=O)Nc1cccc(S(=O)(=O)N2CCCC2)c1,–,–,–,–,·,–,·,·
CCC(=O)c1ccc(OCC(=O)OCC(=O)N2c3ccccc3NC(=O)C2(C)C)cc1,–,–,–,–,–,–,·,·
Cc1nn(-c2ccccc2)c(N2CCCC2)c1/C=N/NC(=O)c1ccccc1O,–,–,–,–,–,–,·,·
CNC(=O)c1ccsc1NC(=O)c1ccccc1,–,–,–,–,–,–,·,·
CSc1ccccc1NC(=O)COC(=O)Cc1ccsc1,–,–,–,·,–,–,·,·
